# Reference: the supplement of paper PMC8728848
# About 410 targets per protein were measured; listed, in parts, are those with the strongest signals and a random draw of the rest.
# Experiments:
# Experiment in all cases: glycan array binding signal (z-score within array); higher = stronger binding
# Conditions in all cases: glycan notation: IUPAC condensed, linker removed
# [1] = molecular target: Fuc(a1-2)Gal(b1-3)GlcNAc(b1-2)Man(a1-3)[Fuc(a1-2)Gal(b1-3)GlcNAc(b1-2)Man(a1-6)]Man(b1-4)GlcNAc(b1-4)GlcNAc
# Procedure, shortened: (§1)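 The Consortium for Functional Glycomics database supplied 3228 glycan arrays, of which those lacking an available protein sequence were dropped. The binding signal, a within-array Z-score, was averaged across arrays of the same protein sequence and across linkers. Negative scores can be read as non-binding.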
# [2] = molecular target: Fuc(a1-2)Gal(b1-3)GlcNAc(b1-3)GalNAc
# Procedure, shortened: as §1
# [3] = molecular target: Fuc(a1-2)Gal(b1-3)GlcNAc(b1-3)[Fuc(a1-2)Gal(b1-3)GlcNAc(b1-6)]GalNAc
# Procedure, shortened: as §1
# [4] = molecular target: Fuc(a1-2)Gal(b1-3)GlcNAc6S
# Procedure, shortened: as §1
# [5] = molecular target: Fuc(a1-2)Gal(b1-4)GlcNAc(b1-2)Man
# Procedure, shortened: as §1
# [6] = molecular target: Fuc(a1-2)[Gal(a1-3)]Gal(b1-3)GlcNAc(b1-2)Man(a1-3)[Fuc(a1-2)[Gal(a1-3)]Gal(b1-3)GlcNAc(b1-2)Man(a1-6)]Man(b1-4)GlcNAc(b1-4)[Fuc(a1-6)]GlcNAc
# Procedure, shortened: as §1
# [7] = molecular target: Fuc(a1-2)[Gal(a1-3)]Gal(b1-4)GlcNAc(b1-2)Man(a1-3)[Fuc(a1-2)[Gal(a1-3)]Gal(b1-4)GlcNAc(b1-2)Man(a1-6)]Man(b1-4)GlcNAc(b1-4)GlcNAc
# Procedure, shortened: as §1
# [8] = molecular target: Fuc(a1-2)[Gal(a1-3)]Gal(b1-4)GlcNAc(b1-2)Man(a1-3)[Fuc(a1-2)[Gal(a1-3)]Gal(b1-4)GlcNAc(b1-2)Man(a1-6)]Man(b1-4)GlcNAc(b1-4)[Fuc(a1-6)]GlcNAc
# Procedure, shortened: as §1
# [9] = molecular target: Fuc(a1-2)[GalNAc(a1-3)]Gal(b1-3)GlcNAc(b1-6)GalNAc
# Procedure, shortened: as §1
# [10] = molecular target: Fuc(a1-2)[GalNAc(a1-3)]Gal(b1-4)[Fuc(a1-3)]GlcNAc(b1-3)GalNAc
# Procedure, shortened: as §1
# [11] = molecular target: Fuc(a1-3)[Gal(b1-4)]GlcNAc(b1-6)[Gal(b1-3)GlcNAc(b1-3)]Gal(b1-4)Glc
# Procedure, shortened: as §1
# [12] = molecular target: Fuc(a1-3)[Gal3S(b1-4)]Glc
# Procedure, shortened: as §1
# [13] = molecular target: Fuc(a1-3)[GalNAc(b1-4)]GlcNAc
# Procedure, shortened: as §1
# Fuc(a1-4)GlcNAc = molecular target: Fuc(a1-4)GlcNAc
# Procedure, shortened: as §1
# [14] = molecular target: Gal(a1-3)Gal(b1-3)GlcNAc(b1-2)Man
# Procedure, shortened: as §1
# Gal(a1-3)GalNAc = molecular target: Gal(a1-3)GalNAc
# Procedure, shortened: as §1
# Gal(a1-4)GlcNAc = molecular target: Gal(a1-4)GlcNAc
# Procedure, shortened: as §1
# Gal(b1-2)Gal = molecular target: Gal(b1-2)Gal
# Procedure, shortened: as §1
# [15] = molecular target: Gal(b1-3)GlcNAc(b1-2)Man(a1-3)[Gal(b1-3)GlcNAc(b1-2)Man(a1-6)]Man(b1-4)GlcNAc(b1-4)GlcNAc
# Procedure, shortened: as §1
# [16] = molecular target: Gal(b1-3)GlcNAc(b1-2)Man(a1-3)[Gal(b1-3)GlcNAc(b1-2)Man(a1-6)]Man(b1-4)GlcNAc(b1-4)[Fuc(a1-6)]GlcNAc
# Procedure, shortened: as §1
# [17] = molecular target: Gal(b1-3)GlcNAc(b1-3)Gal(b1-4)[Fuc(a1-3)]GlcNAc
# Procedure, shortened: as §1
# [18] = molecular target: Gal(b1-3)GlcNAc(b1-6)[Gal(b1-3)]GalNAc
# Procedure, shortened: as §1
# Gal(b1-4)Glc6S = molecular target: Gal(b1-4)Glc6S
# Procedure, shortened: as §1
# Gal(b1-4)GlcNAc(b1-2)Man = molecular target: Gal(b1-4)GlcNAc(b1-2)Man
# Procedure, shortened: as §1
# [19] = molecular target: Gal(b1-4)GlcNAc(b1-2)Man(a1-3)Man(b1-4)GlcNAc(b1-4)GlcNAc
# Procedure, shortened: as §1
binder,measurement,setting,value
PX9916F-bfa-443-24-443 (Bacteroides fragilis) (protein) DIRPVGSVIPQTAEEYRALLARAYLNVPNDRGLACLRSDEMLVNDNEYDRNSYGDIERWNDVSPFPGTSQFTWSNFYNVLFIANQVIESQKEITEGTPEVVNQLVGEAHLLRAYLHFVLVNLHGQPYTKSGALNSKSIPLKLDTDLEKTLGRNTVEEVYTSILSDIEHARELINKEKWETVFSYRFNVLSVDALQSRVSLYMGAWPKCLESAEAVLAKKSVLVDMNETPLALPNHFESVESITALEQVMGSSVNNAVWVPATFLALYQEGDKRLAAYFAAPDENGNRKSSKGGKREFSCTFRVGELYLNAAEAAANMDKLPHARMRLLELMRKRYTPEAYDKKENAVNVMDKNALISEILNERARELAFEGHRWFDLRRTTRPRMVKVLQGKTYILEQDDPRYTIPIPRDAIAANPGLAN,glycan array binding signal (z-score),[1],3.24
same,glycan array binding signal (z-score),[2],0.31
same,glycan array binding signal (z-score),[3],-0.372
same,glycan array binding signal (z-score),[4],-0.338
same,glycan array binding signal (z-score),[5],0.848
same,glycan array binding signal (z-score),[6],8.18
same,glycan array binding signal (z-score),[7],8.54
same,glycan array binding signal (z-score),[8],2.44
same,glycan array binding signal (z-score),[9],0.212
same,glycan array binding signal (z-score),[10],2.91
same,glycan array binding signal (z-score),[11],3.87
same,glycan array binding signal (z-score),[12],0.001
same,glycan array binding signal (z-score),[13],0.251
same,glycan array binding signal (z-score),Fuc(a1-4)GlcNAc,1.76
same,glycan array binding signal (z-score),[14],-0.056
same,glycan array binding signal (z-score),Gal(a1-3)GalNAc,-0.469
same,glycan array binding signal (z-score),Gal(a1-4)GlcNAc,-0.265
same,glycan array binding signal (z-score),Gal(b1-2)Gal,0.596
same,glycan array binding signal (z-score),[15],0.347
same,glycan array binding signal (z-score),[16],1.79
same,glycan array binding signal (z-score),[17],-0.126
same,glycan array binding signal (z-score),[18],0
same,glycan array binding signal (z-score),Gal(b1-4)Glc6S,0.038
same,glycan array binding signal (z-score),Gal(b1-4)GlcNAc(b1-2)Man,2.63
same,glycan array binding signal (z-score),[19],-0.479
